High-throughput results as filed in PubChem.
Peg3 prom inh = reduces Peg3 promoter-driven luciferase expression in HeLa. HeLa PEG-Prom luciferase reporter, luminescence, overnight. inhibition, % at 20 µM. 360,000 tested, 1.7% active. AID 588405;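 active = inhibition of at least 50% at 20 µM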
HIF-2a inh = blocks HIF-2a reporter activity; inhibition, % at 18.8 µM; 360,000 tested, 0.72% active; 786-0 RCC cells HIF-2a reporter, luciferase luminescence, overnight;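 active = inhibition of the luminescence signal of 40% or more relative to plate controls, in a single-dose primary screen at 18.75 µM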
CF NFkB inh = inhibitors of cystic fibrosis induced NF-kB; inhibition, % at 5 µM; KKLEB NF-kB-GFP reporter, PAF-induced, GFP fluorescence overnight; 360,000 tested, 0.86% active;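 active = at least 50% inhibition at 5 µM, scaled per plate between neutral and stimulator controls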;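 also: PAF is a Pseudomonas aeruginosa culture filtrate used as stimulus; plate controls were PAF-stimulated DMSO wells for no effect and unstimulated DMSO wells for full effect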
TROY NFkB inh = blocks TROY-dependent signaling in reporter cells; Q293 LMP1-TROYcd NF-kB luciferase reporter, 4 h; inhibition, % at 10 µM; 360,000 tested, 0.98% active; AID 1347056;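 active = compounds whose plate-normalised and pattern-corrected inhibition of the luciferase reporter signal at the single screening dose is 50% or more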
TWEAK Fn14 block = blocks TWEAK-Fn14 interaction in a reporter cell assay; TWEAK-stimulated Fn14 reporter cells, luciferase luminescence, 8 h; inhibition, % at 10 µM; 360,000 tested, 2% active; in the data active = inhibition above about 50%
KKLEB cytotox = CF airway cell cytotoxicity counter-screen. KKLEB CF airway cells viability, ATPlite luminescence, overnight; hits give low values; cells stimulated with P. aeruginosa culture filtrate. 360,000 tested, 0.36% active. activity change (cytotoxicity), % at 5 µM;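 active = corrected activity change at or below -50% at 5 µM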
Mdm2 MdmX conf = confirmation of inhibitors of human Mdm2/MdmX interaction, set 2; shares compounds with HIF-2a inh; SaOS-2 split-luciferase Mdm2/MdmX complementation, luminescence; inhibition, % at 8 µM; 740 tested, 99% active;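 active = mean inhibition of the luminescence signal across two replicates at or above 26 percent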
Target sequence (O15151 whole entry, looked up): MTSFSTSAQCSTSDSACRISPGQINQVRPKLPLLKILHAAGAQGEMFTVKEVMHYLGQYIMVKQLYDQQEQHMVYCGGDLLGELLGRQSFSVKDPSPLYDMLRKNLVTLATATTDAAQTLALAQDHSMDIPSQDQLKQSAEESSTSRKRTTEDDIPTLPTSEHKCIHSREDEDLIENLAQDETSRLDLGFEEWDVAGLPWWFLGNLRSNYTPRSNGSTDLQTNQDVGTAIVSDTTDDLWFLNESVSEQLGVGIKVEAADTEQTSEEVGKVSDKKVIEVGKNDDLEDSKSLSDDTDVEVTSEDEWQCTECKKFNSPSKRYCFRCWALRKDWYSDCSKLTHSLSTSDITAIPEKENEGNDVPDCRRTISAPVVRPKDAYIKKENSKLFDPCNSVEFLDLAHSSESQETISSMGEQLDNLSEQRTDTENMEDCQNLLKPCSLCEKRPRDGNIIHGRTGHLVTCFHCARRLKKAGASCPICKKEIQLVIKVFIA
Target sequence (Q00987 whole entry, looked up): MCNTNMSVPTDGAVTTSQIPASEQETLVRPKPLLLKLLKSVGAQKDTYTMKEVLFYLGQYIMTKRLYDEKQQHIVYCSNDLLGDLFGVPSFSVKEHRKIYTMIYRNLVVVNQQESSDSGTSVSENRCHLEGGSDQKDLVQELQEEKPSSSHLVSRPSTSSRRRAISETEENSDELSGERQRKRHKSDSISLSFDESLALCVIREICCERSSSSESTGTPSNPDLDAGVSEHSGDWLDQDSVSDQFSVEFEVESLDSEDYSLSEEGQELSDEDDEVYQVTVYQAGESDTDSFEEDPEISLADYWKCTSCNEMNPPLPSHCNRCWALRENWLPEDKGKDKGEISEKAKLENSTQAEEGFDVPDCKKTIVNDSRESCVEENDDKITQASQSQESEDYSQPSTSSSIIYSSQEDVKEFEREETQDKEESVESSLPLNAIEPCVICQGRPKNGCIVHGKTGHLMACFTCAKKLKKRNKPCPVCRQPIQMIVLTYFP
HIF-2a inh conf = confirmation of HIF-2a inhibitors; shares compounds with HIF-2a inh; 786-0 RCC cells, HIF-2a luciferase reporter luminescence, overnight; inhibition, % at 18.8 µM; 1,800 tested, 56% active; AID 651580;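 active = mean inhibition across four replicates of at least 40 percent at the single tested concentration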
HIF-1a cs = HIF-1a inhibition counter-screen for HIF-2a hits; shares compounds with HIF-2a inh; MiaPaCa-2 HIF-1a luciferase reporter, desferoxamine, overnight; inhibition, % at 18.8 µM; 1,800 tested, 72% active;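 active = mean inhibition of the reporter signal across four replicates at the single tested dose of 50% or more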
Numbers without * were called inactive; x = not tested or not shown. Most compounds without a hit are left out; they make up all but 4% or so of the library.

SMILES	Peg3 prom inh	HIF-2a inh	CF NFkB inh	TROY NFkB inh	TWEAK Fn14 block	KKLEB cytotox	HIF-2a inh conf	HIF-1a cs	others
CCOC(=O)[C@]12Cc3cc(C)ccc3[C@H]1N(C1CCCCC1)C(=O)c1ccccc12	x	88*	x	44	69*	x	97*	106*
O=S(=O)(c1ccc(Cl)cc1)N1Cc2ccccc2-n2nncc2C1	9	-13	6	-6	1	1	x	x
CCOC(=O)[C@]12Cc3ccc(C)cc3[C@H]1N(C1CCCCC1)C(=O)c1ccccc12	x	81*	x	51*	92*	x	96*	98*
Cc1cc([N+](=O)[O-])c2ccccc2[n+]1[O-]	108*	48*	-8	-31	4	-12	x	x	Mdm2 MdmX conf=103*
NC(Cc1ccc(F)cc1)c1csc(Nc2ncccn2)n1 (configuration not stated)	-12	-41	-8	-5	-5	-26	x	x
c1ccc(C(c2ccccc2)c2ccncc2)cc1	-3	-9	34	16	5	-10	x	x
O=C1NCN(c2ccccc2)C12CCN(C(c1ccnc3ccccc13)c1nnnn1C1CCCC1)CC2 (configuration not stated)	21	21	26	18	35	-13	x	x
C[C@@H]1CN([C@@H](C)CO)C(=O)CCCn2nncc2CO[C@@H]1CN(C)C(=O)Oc1ccccc1	-7	11	13	-2	18	-8	x	x
O=C(Nc1ccccc1)N1Cc2ccccc2-n2nncc2C1	-7	0	8	-13	-8	-1	x	x
COc1ccc(/C=C/C(=O)c2c(O)n(CCC3=CCCCC3)c(=O)[nH]c2=O)cc1	7	53*	-18	16	46	2	33	65*
C[C@@H]1CN([C@H](C)CO)C(=O)CCCn2cc(nn2)CO[C@H]1CN(C)C(=O)Oc1cccc2ccccc12	7	17	-14	5	9	2	x	x
CCC(C)(O)C(=O)OC1C(=O)OC2CC3C(C)=CC(O)C(O)C3(C)C3C4(O)OCC23C1C(C)C4O (configuration not stated)	95*	46*	35	44	92*	5	45*	102*
CC(=O)O[C@H]1[C@H]2O[C@]23[C@@H]2CC[C@]4(O)C[C@@H](O)CC[C@]4(C)C2CC[C@]3(C)[C@H]1c1ccc(=O)oc1 (some centres not stated)	101*	76*	82*	56*	83*	-54*	43*	106*	Mdm2 MdmX conf=87*
O=C(NP(=O)(N1CC1)N1CC1)c1cc(I)ccc1I	10	4	-22	15	29	12	x	x
C=C1C(=O)OC2CC(C)C3C=CC(=O)C3(C)C(O)C12 (configuration not stated)	106*	86*	96*	26	102*	-62*	94*	100*
CC(N)C(=O)NC1C2C(=C(O)CC(O)C2O)C(=O)OC1(C)C(Cl)Cl (configuration not stated)	96*	45*	87*	78*	96*	-31	57*	104*
O=C1NCN(c2ccccc2)C12CCN(C(c1ccnc3ccccc13)c1nnnn1C1CCCCC1)CC2 (configuration not stated)	11	21	22	-4	10	-27	x	x
O=C1NC(=O)N(c2ccccc2)C(=O)/C1=C/C=C/c1ccco1	36	30	-2	13	14	5	x	x
C[C@H]1[C@@H](OS(=O)(=O)O)C[C@@H]2C[C@H]([C@@H](O)c3cc(=O)[nH]c(=O)[nH]3)NC3=NC[C@H]1N32	97*	54*	76*	25	60*	-10	23	105*
